Measured values: PubChem BioAssay AID1508600 (Functional Genomics Laboratory (NCATS/FGL), 2020)
Out of some 53,000 sequences screened, about 3,700 (7%) were called active. The entries come from a sample that favours actives as a whole. Values without a mark were called inactive.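 The calls were made as follows: active = gene knockdowns whose robust z-score for IL-1 alpha signal is at least 2 or at most -2, so actives lie on both sides; inactive = the rest.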

Assay: Components of the Cytosolic LPS Sensing Pathway: Gene Identification via Genome-wide siRNA Screen;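 also: robust z of the log signal after scaling to non-targeting control siRNA wells of the plate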
Conditions: RAW264.7 macrophages, IL-1a HTRF, actives lie on both sides, screened at 100 nM (by protocol), cells primed 5 h with Pam3CSK4 first
Procedure, shortened: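 Supernatant IL-1a by HTRF from RAW264.7 cells primed with Pam3CSK4 (5 hours) and transfected with LipidA (24 hour) after 48h siRNA knockdown at 100 nM; cell viability checked with CellTiter-Glo.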

Sequence | z-score
GCCUCAUUGAAAGGAUCCATT against Mgat5b | -2.32 (active)
GGAGAAUCUUAGAGAUUAUTT against Pramel1 | 0.722
GGAGCAUAUAUAGAAUUAGTT against Mrps22 | 3.01 (active)
GCAAGCUGAGCAUUGAUGATT against Csk | 0.0106
GCCUUAGGCCUUUGUUUCCTT against Tpgs2 | 0.124
GCAAAGACAAUCUUUAAGGTT against Pde4d | -0.747
GGUUAAGGAUGCUCAAGUATT against Krt20 | -0.187
GGACAAUGAGAUUCUUCUCTT against Mptx1 | -1.58
GGUACCAUAUCUGUGAACATT against Nrxn3 | -1.25
GGCUUUAAUGAAAUUAUGGTT against Asap2 | 1.4
GCUGUAAUUCCUAAGUUAUTT against Ubxn6 | 0.268
GGCGAAAAUUACUCGAAAGTT against Penk | 0.941
GGUCAAGAUCCGAAGCUACTT against Cntn2 | -0.749
GGUUUCUUCUUCUGUUCAUTT against Ostc | 1.13
GGAAGGGACUGAUCGGUACTT against Igsf8 | 1.61
GCUAUGAAAGAGGGAAGCUTT against Cyp2c54 | 0.164
GGAGAAGAAGCUGGACCAGTT against Atp5o | 0.348
GCUACUUUGACAUGCACACTT against Caly | 2.1 (active)
GCUGAUUUCUCAAACAUGATT against Serpinb10 | -0.489
CCAGUCAACAAGAAUCAGATT against Rptn | -0.105
GCUUAUAACAGUUGAUGAGTT against Ndufs4 | -0.54
GGUUUUUCAGCUUUGGAACTT against Decr1 | -0.822

Sequence | z-score
GGCCAGAACCACCAAAGAATT against Zc2hc1a | -0.753
GGUCUUUCCCAGGAUUCCATT against Rab19 | -0.837
GGGCCAAUGAUGGACUUCCTT against Syp | 0.33
GGGAAGAGAGACGAAAAAATT against Nufip1 | 1.13
GUACCAGAAGUGAGUUCAGTT against Leap2 | -2.97 (active)
GGGCUAUAUAUAUUUCCACTT against Asns | 2.75 (active)
GGACCAUGAGAAAUUUAAUTT against Nr2f1 | 1.41
CCCUAGGGUGAUGAAGCAUTT against Ckmt2 | -0.984
GGCUAUGAUGAUUAUAAUGTT against Hnrnph1 | 0.724
GGAAUUCAUGAAGUAUAACTT against Myo5c | 0.941
GAACUGAAGAAGCAGAUUGTT against Isg15 | 0.601
GCGCAACUAAAACAGAUUGTT against Eif2ak1 | 2.2 (active)
GUUCCUGCUGAUCAAGGACTT against Nsmce3 | 0.2
GGUAACCUAGUGUAAGUUUTT against Atg2b | -0.0782
GCUAUUAAAAUAUGGGAAGTT against Olfr1314 | 1.28
GGACCAUGUUAGAGCAUGCTT against Traf2 | -2.36 (active)
CCAUAUACCCUUGAAUUCCTT against Tmem185b | 0.154
GCACGGUCAAGUUUUGAUUTT against Prkaa2 | -0.792
GGCUGGACAGGAUUAUCCATT against Tmem185b | -0.904
CCAGGUGUACCUUACGUUGTT against Eif4ebp2 | 1.05
GGCUGGCUAUAAGAAAAAATT against Mrpl35 | -0.646
GGAGAAAUAUGUAUGUACATT against Ece2 | 2.01 (active)

Sequence | z-score
GGAUAAUGGUUUAAAACUCTT against Bmt2 | -1.34
GCUUGCUGACCUGAAGUGATT against Krt17 | 0.262
GCAACGUGGUCUAUGAAUUTT against Disp2 | -0.694
CCACAUGCCUGAGAGAUUCTT against Spp2 | 1.28
GCUAACUGAGCUGCCGGAATT against Lrrn3 | 0.264
GGAGUCAUAUGCACAGAUCTT against Tcte3 | -0.706
GCUUUUUAUCCGUGUCGAUTT against 4930474N05Rik | 0.501
GGACUUUGUGAAGGACUCUTT against Gatd1 | -2.56 (active)
CGAUAAGAACACCUAUAUUTT against Sf3b1 | -3.26 (active)
CGUAUCAACAUCUCAGAAGTT against Pcbp2 | -0.632
CCCUGUGACUCCAAAAUGATT against Dbh | -1.01
CCGUUUCAUUUCAGGGAGGTT against Phf1 | 0.307
GGCUGCUCAAAAAGAACAUTT against Kif21b | 0.645
CGGUACUAAACAUUACCUCTT against Olfr633 | 0.957
GGACAGCUUGUAAAUUGCCTT against Mup21 | -2.05 (active)
GGCAACUGUUGUAAAUCAATT against Veph1 | -1.01
GGGCCAAUUCUGAAACUUGTT against Il1f5 | 0.669
GGCCUCUAUCUUCCAACAATT against Tent4a | -2.06 (active)
GGAAAAGAAAGCAAAGAGATT against Dach1 | -1.15
GCAGGAUGUGACAGAUACATT against Pdcd2 | 0.185
GGGAUCCUUAAUAUUUUGATT against Dazap2 | 1.66
GGUGUUAGGAAGUCACAUUTT against Tas2r109 | -1.28

Sequence | z-score
GAAGACCAAGCUUUGUACUTT against Olfr339 | 2.28 (active)
CCUGUGAGGCCAUUGAUUCTT against Acsbg1 | -1.33
GGCUUUAAAGAAUGAUUCATT against Cfap97 | 0.197
GGUGUUUGAGUCAACAGACTT against Oard1 | -2.1 (active)
CGGAUUGUAAAGAACUGCATT against Sfrp1 | -0.0934
GGGAACCUCACCAUUAUCATT against Olfr769 | -0.413
GCUUGGAUUGAGCUUUACATT against Pid1 | 3.53 (active)
GCACCAAUUCCCUAACUGGTT against Fam102a | 0.244
GGCUCUGUUGAAUGCAACGTT against Slc39a6 | -2.15 (active)
CCAGCCAUAUCAACCGUAUTT against Lzts3 | 0.084
GGACCUGUUUGAUUUGGUGTT against Nf2 | 0.8
GUCCAGAGUGACCACAUUUTT against Pemt | -0.471
CCACAAUUUUUUCUGCCUCTT against Olfr492 | -0.694
GGCUAUGGACCGAAAGAUUTT against Dgcr6 | -1.42
GCAAAUUUUAUAUGCGACUTT against Glipr1 | -0.561
GGAGGCUUAUCCUAAAAAGTT against 6330444E15Rik | -1.02
GGAUUCUGAACCUUACAGATT against Hoxd9 | 1.61
GGUCCUAACCGACAUGUCUTT against Vrk1 | 0.305
GAUACCAAGCUAAAAGAUCTT against Ear10 | 0.0579
GGGAGAUGUUGUCAGGGUCTT against Rnasel | -0.476
GGAAAAAAAGGUAGCUGGATT against Tspyl4 | 2.82 (active)
GGAGCUGUAUGAGAUAGAGTT against Zfp566 | 4.15 (active)

Sequence | z-score
CCUCCUAUUUGCUUCAUUUTT against Cytip | -1.32
GGUGCAGAAUCUCUCAUUGTT against Mrpl30 | -2.14 (active)
GGAGAGACUCAGGAGUUUUTT against Rnd2 | 2.74 (active)
GCGACAUCACAAGAAUCGATT against Fancd2 | -0.979
GCUGGUAAACAUAGGUGGCTT against C1qtnf4 | 2.18 (active)
GGGCUUCAUCAACUAUCUUTT against Spint1 | 1.03
GGUGGAAUUAUGCAUGCUATT against Olfr1094 | 1.45
CGUGUGUUUUACCCUAAAATT against Zfp947 | 0.404
GGAAUUUUCUGGAAAUCCATT against Tctn2 | -0.111
CGCAGGUAUACAGGACUGCTT against Rhox8 | 2.33 (active)
GGACUUCAGCAACUAUAGUTT against Ggt7 | -0.631
GCGAAGACGGAAGCAUAUUTT against Emc8 | 0.12
CGACUUUGGAGAAUUUCAATT against Synrg | -0.573
GCCUCUCCUGUGAAUGACATT against Erlec1 | -0.699
GGCCAUCAGUAUCAGCAAATT against Hip1r | 0.547
GGCCAUCUUUGACAGUGCUTT against Dnah1 | 1.11
GGAUGAUAUCGGAGCCUGCTT against Clec4g | 0.392
CCAAGCUUAUUGACAAUGATT against Spta1 | 0.213
GGACAUCAAGUUCUUGCCATT against Hspa5 | -0.478
GGCUUGGAAUGACACUACUTT against Maged1 | -1.12
